GAA850 FXN act = frataxin GAA850 promoter activation; HEK293 lucGAA850 FXN promoter luciferase reporter, 24 h; percent of 10 µM SAHA response; activation, % at 6 µM; 360,000 compounds, 0.56% hits; AID 540364;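 active means activation above the average of all compounds screened plus 3 SD, cutoff fixed separately per campaign, cut at about 7.5% in these data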
AHR act = activates the human aryl hydrocarbon receptor | AHR-responsive luciferase reporter cells, luminescence | activation, % at 5 µM | 320,000 compounds, 2.5% hits; in the data active means activation above about 47%
Target sequence (P35869 whole entry, looked up): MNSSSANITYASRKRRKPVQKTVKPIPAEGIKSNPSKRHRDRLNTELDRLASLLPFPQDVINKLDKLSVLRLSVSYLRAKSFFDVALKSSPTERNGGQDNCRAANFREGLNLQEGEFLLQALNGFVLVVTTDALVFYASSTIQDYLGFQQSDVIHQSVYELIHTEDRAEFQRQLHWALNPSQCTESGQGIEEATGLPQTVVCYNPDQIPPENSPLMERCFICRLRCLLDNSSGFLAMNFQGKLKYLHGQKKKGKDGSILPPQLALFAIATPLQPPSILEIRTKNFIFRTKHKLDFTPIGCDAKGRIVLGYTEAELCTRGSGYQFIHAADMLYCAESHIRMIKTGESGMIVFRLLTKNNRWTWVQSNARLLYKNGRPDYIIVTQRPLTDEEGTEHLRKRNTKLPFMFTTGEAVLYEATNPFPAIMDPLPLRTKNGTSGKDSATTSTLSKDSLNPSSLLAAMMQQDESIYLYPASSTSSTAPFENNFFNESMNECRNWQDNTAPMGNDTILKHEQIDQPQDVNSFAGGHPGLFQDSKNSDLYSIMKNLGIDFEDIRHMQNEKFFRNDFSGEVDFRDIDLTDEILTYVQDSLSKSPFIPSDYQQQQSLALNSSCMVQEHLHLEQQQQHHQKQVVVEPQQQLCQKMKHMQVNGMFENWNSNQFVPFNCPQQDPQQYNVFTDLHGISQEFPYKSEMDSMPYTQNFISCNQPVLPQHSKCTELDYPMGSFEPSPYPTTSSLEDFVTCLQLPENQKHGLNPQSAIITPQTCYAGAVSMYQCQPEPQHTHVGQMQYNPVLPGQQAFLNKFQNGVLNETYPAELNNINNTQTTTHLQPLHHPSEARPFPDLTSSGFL
HSF-1 act = increases HSF-1 driven luciferase reporter signal; 300,000 compounds, 1.7% hits; AID 504408; activation, % at 9 µM; NIH3T3-HGL HSF-1 luciferase reporter, MG132, 8 h; 100% = twice DMSO control signal;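 active means mean replicate activation of at least 50% with a set share of replicates each reaching 50%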
NR0B1 inh = NR0B1 (DAX1) inhibition; P51843; HEK293 Gal4-DAX1 luciferase reporter, luminescence; inhibition, % at 6.75 µM; 340,000 compounds, 0.99% hits; AID 504766;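 active means inhibition above the mean over all tested compounds plus 3 SD, cut at about 4.2% in these data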;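 further: inhibition shows as a rise in luminescence from relieved DAX1 repression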
HSF1 inhib = HSF1 inhibition. activity change, negative = inhibition, % at 7.5 µM (by protocol). 300,000 compounds, 0.77% hits. AID 2098. NIH3T3-HGL HSE-luciferase, MG132-induced, luminescence 8 h; stronger effect = lower value;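 active means more than half of replicate wells show activity change below -50%, luminescence cut by over half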;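 further: luciferase reports HSF-1 transcriptional activity via heat shock element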
Numbers stand for hits. A selection: hits, their analogues and other compounds. The true share with any hit is near 5.4%.

For CC(C)n1c(SCC(=O)NC2CCCCC2)nnc1-c1ccco1 the results were GAA850 FXN act inactive, AHR act inactive, HSF-1 act 67, NR0B1 inh inactive and HSF1 inhib inactive.
Screening Cc1ccc(Nc2nc(N)nc(CSCCO)n2)cc1 returned GAA850 FXN act inactive, AHR act 48, HSF-1 act inactive, NR0B1 inh inactive and HSF1 inhib inactive.
For O=C(NNc1c2ccccc2nc2ccccc12)c1ccccc1O the results were GAA850 FXN act inactive, AHR act 129, HSF-1 act inactive, NR0B1 inh inactive and HSF1 inhib inactive.
`Cc1c(Cl)cccc1NC(=O)CSc1nccn1C` gave GAA850 FXN act inactive, AHR act inactive, HSF-1 act inactive, NR0B1 inh inactive and HSF1 inhib inactive.
`Nc1c(Cl)ncnc1NCC(O)CO` (stereo not given) gave GAA850 FXN act inactive, AHR act inactive and NR0B1 inh inactive.
For O=C(NCCc1ccc(F)cc1)c1cc2ccccc2oc1=O the results were GAA850 FXN act inactive, AHR act inactive, HSF-1 act inactive, NR0B1 inh 4.3 and HSF1 inhib inactive.
Screening CC(C)(C)OC(=O)N/N=C/c1ccc(Br)cc1 returned GAA850 FXN act inactive, AHR act inactive, HSF-1 act 53, NR0B1 inh inactive and HSF1 inhib inactive.
`Cc1ccc(/C=N/NC(=O)c2nnn(-c3nonc3N)c2CSc2ccc(Cl)cc2)o1` gave GAA850 FXN act inactive, AHR act inactive, HSF-1 act inactive, NR0B1 inh inactive and HSF1 inhib inactive.
For CCOc1ccc(Nc2ncnc3c2cnn3Cc2ccccc2)cc1 the results were GAA850 FXN act inactive, AHR act inactive, HSF-1 act inactive, NR0B1 inh inactive and HSF1 inhib inactive.
`COc1ccc(NC(=O)n2ncc3cc(Cl)ccc32)cc1OC` gave GAA850 FXN act inactive, AHR act inactive, HSF-1 act 52.5, NR0B1 inh inactive and HSF1 inhib inactive.
Screening C/C(CC(=O)Nc1ccc(Br)cc1)=N\NC(=O)c1cccc(O)c1 returned GAA850 FXN act inactive, AHR act inactive, HSF-1 act inactive, NR0B1 inh 5.7 and HSF1 inhib inactive.
`C=CCn1c(SCC(C)=O)nc2scc(-c3ccc(C)o3)c2c1=O` gave GAA850 FXN act inactive, AHR act inactive, HSF-1 act inactive, NR0B1 inh 4.7 and HSF1 inhib inactive.
For CCOC(=O)CCCCCC(=O)Nc1ccc2c(c1)CC(=O)N([C@@H](C)CO)C[C@H](C)[C@@H](CN(C)C(=O)Nc1ccc3c(c1)OCO3)O2 the results were GAA850 FXN act inactive and NR0B1 inh inactive.
`O=C(Cc1ccccc1)N/N=C/c1cc(Br)c(Br)o1` gave GAA850 FXN act inactive, AHR act inactive, HSF-1 act 80, NR0B1 inh inactive and HSF1 inhib inactive.
Screening Cc1ccc(NC(=O)CSCC(=O)NNC(=O)c2ccoc2C)cc1 returned GAA850 FXN act inactive, AHR act inactive, HSF-1 act inactive, NR0B1 inh inactive and HSF1 inhib inactive.
CCCCN(CC)CCCNC(=O)Cn1nc(Cc2ccncc2)c2ccccc2c1=O was read as GAA850 FXN act inactive, AHR act inactive, HSF-1 act inactive, NR0B1 inh inactive and HSF1 inhib inactive.
COc1ccc(Cc2nnc(NC(=O)c3ccccc3)s2)cc1OC was read as GAA850 FXN act inactive, HSF-1 act inactive, NR0B1 inh inactive and HSF1 inhib inactive.
For Cc1cc(=O)[nH]c(Nc2ccc(N(C)C)cc2)n1 the results were GAA850 FXN act inactive, AHR act 55, HSF-1 act inactive, NR0B1 inh inactive and HSF1 inhib inactive.
For COc1ccc(NC(=O)NCCC2=CCCCC2)cc1 the results were GAA850 FXN act inactive, AHR act inactive, HSF-1 act 72, NR0B1 inh inactive and HSF1 inhib inactive.
`CCc1ccc(OCCSc2nc3ccccc3n2CC(=O)O)cc1` gave GAA850 FXN act inactive, AHR act inactive, HSF-1 act inactive, NR0B1 inh inactive and HSF1 inhib inactive.
`CCOC(=O)CSc1nc(CC)nc2ccccc12` gave GAA850 FXN act inactive, AHR act inactive and NR0B1 inh inactive.
CCOC(=O)c1cnc2ccccc2c1NCc1ccco1 was read as GAA850 FXN act inactive, AHR act inactive, HSF-1 act inactive, NR0B1 inh inactive and HSF1 inhib inactive.
`CC1NC(=O)c2cc3ccccc3cc2-n2c1nc1ccc(F)cc1c2=O` (stereo not given) gave GAA850 FXN act inactive and NR0B1 inh inactive.
CSc1ccc(Cl)c(C(=O)OCC(=O)N(C)CCC#N)c1 was read as GAA850 FXN act inactive, AHR act inactive, HSF-1 act 59, NR0B1 inh inactive and HSF1 inhib inactive.
Screening COc1ccc(C(N)=O)cc1NC(=O)c1cccc(F)c1 returned GAA850 FXN act inactive, AHR act 61, HSF-1 act inactive, NR0B1 inh inactive and HSF1 inhib inactive.
Screening CCOC(=O)CSc1cc(CS(C)(=O)=O)nc(-c2ccccn2)n1 returned GAA850 FXN act inactive, AHR act inactive, HSF-1 act inactive, NR0B1 inh inactive and HSF1 inhib -61.2.
For CCOC(=O)c1nnc(-c2ccccc2)nc1Sc1ccccc1Cl the results were GAA850 FXN act inactive, AHR act inactive, HSF-1 act 159, NR0B1 inh inactive and HSF1 inhib inactive.
For CCCCN(Cc1ccco1)S(=O)(=O)c1csc(C(N)=O)c1 the results were GAA850 FXN act inactive, AHR act inactive, HSF-1 act inactive, NR0B1 inh inactive and HSF1 inhib inactive.
`COc1cccc(Nc2nc(-c3sc(N)nc3C)cs2)c1` gave GAA850 FXN act inactive, AHR act 105, HSF-1 act inactive, NR0B1 inh inactive and HSF1 inhib inactive.
For O=C(Cn1cncn1)c1ccccc1 the results were GAA850 FXN act inactive, AHR act inactive, HSF-1 act inactive, NR0B1 inh 5.7 and HSF1 inhib inactive.
Screening O=C(c1ccc(=O)[nH]n1)N1CCN(S(=O)(=O)c2cccc(F)c2)CC1 returned GAA850 FXN act inactive and NR0B1 inh inactive.
O=C(Nc1ccc2c(c1)CN(Cc1ccc(CO)o1)CC2)c1ccc(C(F)(F)F)cc1 was read as GAA850 FXN act inactive, AHR act 55, HSF-1 act inactive, NR0B1 inh inactive and HSF1 inhib inactive.
Cc1c(S(=O)(=O)Nc2ccc3c(c2)OCCO3)cnn1C was read as GAA850 FXN act inactive, AHR act inactive, HSF-1 act inactive, NR0B1 inh inactive and HSF1 inhib inactive.
Screening COc1ccccc1NC(=O)Nc1nc(CC(=O)Nc2cc(F)ccc2F)cs1 returned GAA850 FXN act inactive, AHR act 63, HSF-1 act inactive, NR0B1 inh inactive and HSF1 inhib inactive.
Screening O=C(c1c(F)cccc1F)N1CCN(CCOc2ccccc2)CC1 returned GAA850 FXN act inactive, AHR act inactive, HSF-1 act inactive, NR0B1 inh inactive and HSF1 inhib inactive.
For COc1cc(NC(=O)CN2C(=O)CN(C)C2=O)c(C)cc1[N+](=O)[O-] the results were GAA850 FXN act inactive, AHR act inactive, HSF-1 act inactive, NR0B1 inh inactive and HSF1 inhib inactive.
